In all, about 75,000 compounds went through this assay and about 5,700 (7.6%) were called active. Not shown: some 7% with an inconclusive outcome. The call rests on the fitted dose curve; in most records, active means well fitted inhibition curve with a large enough effect; inconclusive means small, poorly fitted or top-dose-only effect; inactive means no such curve, though single readings can be large or run the other way. The list comes from a sample in which actives are over-represented; it also holds similar structures and randomly drawn compounds.
What follows are compounds tested against 3-hydroxyacyl-CoA dehydrogenase type-2 (Homo sapiens) (UniProt Q99714) (assay: qHTS Assay for Inhibitors of HSD17B4, hydroxysteroid (17-beta) dehydrogenase 4). Conditions: recombinant HSD17B10, NADH fluorescence kinetic; series mostly up to 57.1 µM; activity change, negative = inhibition: at the top concentration.
Outline: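 Activity followed as NADH fluorescence increase (ex 360, em 450 nm) every 30 seconds for 4 min, using final 90 uM beta-hydroxybutyryl CoA and 1 mM NAD+. Recombinant His-tagged enzyme, 20 nM, pH 9.0 Tris buffer, 15 min compound preincubation.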
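Further: the protocol describes HADH2 (HSD17B10) and not the HSD17B4 of the title; nearly all actives have a fitted effect of over 70% in size.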
On the % scale 0 is the no-effect control and ±100 the full control effect; potency means the concentration at half of the fitted maximal effect.

Activity change, negative = inhibition, inactive:
O=c1ccn(Cc2ccccc2Cl)cc1 0.809%
COc1ccc(N(CC(=O)NC(C)(C)C)C(=O)c2ccco2)cc1 7.51%
CCCn1c(C(O)c2cc(OC)ccc2OC)nc2ccccc21 (stereo not drawn) -0.382%
CC1Cn2c(nnc2-c2cccs2)S1 (stereo not drawn) -1.46%
c1ccc(-n2nnnc2N2CCOCC2)cc1 5.21%
Cc1ccccc1CN1CCN(CC(=O)NCc2ccccn2)C1=O 1.1%
C=CCn1c(COc2ccccc2)nnc1SCC(=O)NCC(=O)OCC 0.839%
N[C@@H](C(=O)O)c1ccc(P(=O)(O)O)cc1 -11.4%
COc1ccc(OCC(=O)N2CCOCC2)cc1 8.6%
CCOC(=O)c1cc2n(c1C)-c1ccccc1C2=O 3.78%
CCOC(=O)CSc1nccc(N(C)C)c1C#N -0.126%
O=C(Nc1ccccc1)N[C@H]1C[C@H](C(=O)O)Nc2cc(Cl)cc(Cl)c21 -2.74%
O=C(NCCN1C(=O)C2C3C=CC(C3)C2C1=O)Nc1ccccn1 (stereo not drawn) 1.72%
O=C(Cn1nc(Cc2cccnc2)c2ccccc2c1=O)NCC1CCCO1 (stereo not drawn) 11.8%
O=C(CCN1C(=O)c2ccccc2C1=O)NCCN1CCOCC1 2.59%
COc1cc(-c2nnc(Cn3cc(C(F)(F)F)ccc3=O)o2)cc(OC)c1OC -1.71%
CNC(=O)c1c(NC(=O)c2ccc(S(=O)(=O)N3CCOCC3)cc2)sc2c1CCC2 -4.1%
CNC(=O)CSc1nnc(CCc2ccccc2)n1-c1ccccc1 -5.46%
O=C(NCc1ccc2c(c1)OCO2)C1CCCN(S(=O)(=O)c2cccs2)C1 (stereo not drawn) 6.03%
CS(=O)(=O)N1CCN(C(=O)c2cc3ccccc3oc2=O)CC1 -9.3%
Cc1ccc(Oc2nc3ccccc3n3c(C)nnc23)cc1 8.54%
O=C1Nc2c(Br)cc(Br)cc2C1(O)N1CCOCC1 (stereo not drawn) 0.821%
COC(=O)[C@@H]1C[C@@]2(O)[C@H](O)[C@H](O)[C@H](O)C[C@H]2N1CC1CCCCC1 6%
CCCCOCCCNC(=O)c1ccccc1OCC 1.37%
CCOc1ccc(N=C2SC(C(=O)O)CC(=O)N2C)cc1 (stereo not drawn) -5.63%
CC1O[C@@H](Oc2c(-c3ccc(O)c(O)c3)oc3cc(O)cc(O)c3c2=O)C(O)C(O)C1O (stereo partly drawn) -7.59%
CC(C)NC(=O)N1CC[C@@]2(CCCN(C(=O)c3ccco3)C2)C1 4.84%
COC(=O)C1(C)C=CC2(CCCCC2)N1C(C)=O (stereo not drawn) 25.3%
Cc1ccccc1OCCC(=O)Nc1c(C)n(C)n(-c2ccccc2)c1=O 9.86%
c1ccc(-c2noc(-c3cccs3)n2)nc1 -5.02%
CCN(CC(=O)NCc1cccs1)c1nnnn1-c1ccccc1 18.2%
COC(=O)[C@H]1C[C@@H]1[C@H](NC(=O)Oc1ccc(F)cc1)c1ccccc1 -6.57%
COc1cccc([C@H]2Oc3ccc(OC)cc3/C(=N\OCC[C@@H]3C=C[C@H](OC(C)=O)[C@H](COC(C)=O)O3)[C@@H]2O)c1 -5.53% [at 11.4 µM]
CC(C)(C)NC(=O)NC(=O)COC(=O)Cn1c(C(F)(F)F)nc2ccccc21 6.12%
COc1ccc(C(=O)N2CCC3(CCCN(C(c4ccccc4)c4ccccc4)C3)CC2)cc1 1.82%
COc1ccc(C(c2nnnn2C2CCCCC2)N2CCN(c3ccccc3F)CC2)cc1 (stereo not drawn) 13.6%
c1ccc2cc(OCCN3CCCC3)ccc2c1 1.12%
Cc1ccc(CCn2c3c(c4ccccc42)CN(C)CC3)cn1 -4.43%
COc1ccc(NC(=O)c2cccc(NC(=O)c3ccco3)c2)c(OC)c1 2.18%
c1ccc(CSCCc2ccncc2)cc1 1.7% [at 11.4 µM]
C=CCn1c(COc2ccccc2C)nnc1SCC(=O)O 5.36%
CCCC(C(=O)N1CCOCC1)N1C(=O)C2C3C=CC(C3)C2C1=O (stereo not drawn) 3.68%
CC(=O)c1c(N2CCOCC2)nc(=S)n(Cc2ccccc2)c1C 6.31%
O=C(NC1CCN(Cc2ccccc2)CC1)c1ccccc1F 12.8%
Cc1ccc2cccc(O)c2[n+]1[O-] -28.9%
COc1ccc(-n2c(SC)nc(O)cc2=O)cc1 8.7%
C[C@@H](N)[C@@H](C)Cc1ccccc1 4.93% [at 11.4 µM]
COc1ccc(S(=O)(=O)N2CCC(C(=O)N3CCc4ccccc4C3)CC2)cc1OC -13.7%
COC(=O)c1ccc2c(c1)S(=O)(=O)NC(=NCCCN1CCOCC1)S2 -0.629%
Oc1c(CN2CCOCC2)ccc(CN2CCOCC2)c1O -11.5% [at 11.4 µM]
Cc1nc(C)c(C(=O)Nc2cccc(C)c2C)o1 -14.6%
Cc1cccc(NC(=O)CSc2nc3c(c(=O)[nH]2)CCC3)c1C 0.476%
Cc1nnc(NC(=O)CCC(=O)N2CCC(C)CC2)s1 1.68%
CCCCC/C=C/C=C/C=O 1.42%
CCn1c(=N)n(CC(=O)c2cccc(OC)c2)c2ccccc21 -4.18%
CC(=O)Nc1ccc(S(=O)(=O)NCCc2ccccc2)cc1 -0.345%
COC(=O)CCCCCN1C(=O)NC(c2ccc(-c3ccccc3)cc2)C(C(=O)OCc2ccccc2)=C1C (stereo not drawn) -27.6%
COc1cc(-c2nn3c(-c4cccc(C)c4)nnc3s2)cc(OC)c1OC -3.23%
Fc1ccc(-c2nnc3sc(-c4ccc5c(c4)OCO5)nn23)cc1 -11%

Potency, active:
CCN1CCCC1CNc1ncnc2c1[nH]c1ccc(F)cc12 (stereo not drawn) 31.6 µM
CC1(C)CC(=O)C(C=NCCC2=CCCCC2)=C(O)C1 31.6 µM
COCCNc1ncnc2ccc(-c3cccnc3)cc12 31.6 µM
COc1cc2c(cc1NC(=O)CN1CCN(S(=O)(=O)c3ccc(F)cc3)CC1)oc1ccccc12 3.16 µM
Cc1c(O)c(Br)c(C)c(O)c1Br (tested in a mixture with another compound) 0.794 µM
C=CCn1c(COc2cccc3cccnc23)nnc1SCC(=O)OC 31.6 µM
C=CCn1c(N)c(S(=O)(=O)c2cccs2)c2nc3ccccc3nc21 25.1 µM
CCc1ccc2oc(-c3ccc(N)cc3)nc2c1 25.1 µM
COc1ccc(N2C(=O)c3cccc4cccc(c34)C2=O)nn1 31.6 µM
Nc1ccc(-c2nnc(-c3ccc(-c4ccccc4)cc3)o2)cc1 5.01 µM
O=C(NCc1ccccn1)c1ccc2nc(-c3ccco3)c(-c3ccco3)nc2c1 12.6 µM
Cn1c(CCN2CCCCCC2)nc2cc(NC(=O)Nc3ccccc3)ccc21 25.1 µM
COCCn1c(=O)c(-c2cccs2)nc2cnc(N3CCN(C)CC3)nc21 20 µM

Potency, inactive:
CC(C)c1ccc(OCC(O)Cn2cnc3ccccc32)cc1 (stereo not drawn)

— PubChem BioAssay AID893 (National Center for Advancing Translational Sciences (NCATS), 2007)
